# PMC7862700, “An all-to-all approach to the identification of sequence-specific readers for epigenetic DNA modifications on cytosine”
# What was measured:
# Assay in all cases: DAPPL (digital affinity profiling via proximity ligation, sequencing); 10 mM Tris-HCl pH 7.5, 50 mM NaCl, 1 mM DTT, 4% glycerol, room temperature, 30 min; GST-TFs on glutathione beads, 16-mer random dsDNA library, 0.1% formaldehyde crosslink after washing; high values mean tight binding
# Conditions in all cases: protein: recombinant; tags: N-terminal GST; dsDNA, one strand shown
# ELK1 = biological target: T1, ELK1 (Homo sapiens, UniProt P19419 1-428)
# T1 sequence: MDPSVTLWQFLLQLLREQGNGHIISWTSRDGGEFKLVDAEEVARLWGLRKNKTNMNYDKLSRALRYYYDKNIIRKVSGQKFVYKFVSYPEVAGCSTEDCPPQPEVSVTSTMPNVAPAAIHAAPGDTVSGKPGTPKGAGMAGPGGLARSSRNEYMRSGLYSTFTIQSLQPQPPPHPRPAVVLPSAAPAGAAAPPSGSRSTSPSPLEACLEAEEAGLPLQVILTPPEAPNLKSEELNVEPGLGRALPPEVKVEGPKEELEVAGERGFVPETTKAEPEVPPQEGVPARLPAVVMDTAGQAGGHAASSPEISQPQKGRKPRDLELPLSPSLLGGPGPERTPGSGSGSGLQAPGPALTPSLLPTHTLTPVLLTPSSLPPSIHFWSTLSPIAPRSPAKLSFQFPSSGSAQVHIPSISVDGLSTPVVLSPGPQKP
# Method in brief: (§1)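 Human transcription factors fused to GST were expressed in yeast, captured on glutathione beads, given DNA barcodes and pooled with a GST-only negative control. Pools were incubated with 200 nmole of a 16-mer random double-stranded DNA library in Tris/NaCl/DTT/glycerol buffer at room temperature for 30 min. They were then washed, crosslinked with 0.1% formaldehyde, proximity-ligated (BsaI/T4 ligase, 1 h, 37 °C), PCR-amplified and sequenced on an Illumina NextSeq500. Binding signal is each 6-mer's read frequency for a factor divided by its frequency for the GST control.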
# ERG = biological target: T2, ERG (Homo sapiens, UniProt P11308 1-479)
# T2 sequence: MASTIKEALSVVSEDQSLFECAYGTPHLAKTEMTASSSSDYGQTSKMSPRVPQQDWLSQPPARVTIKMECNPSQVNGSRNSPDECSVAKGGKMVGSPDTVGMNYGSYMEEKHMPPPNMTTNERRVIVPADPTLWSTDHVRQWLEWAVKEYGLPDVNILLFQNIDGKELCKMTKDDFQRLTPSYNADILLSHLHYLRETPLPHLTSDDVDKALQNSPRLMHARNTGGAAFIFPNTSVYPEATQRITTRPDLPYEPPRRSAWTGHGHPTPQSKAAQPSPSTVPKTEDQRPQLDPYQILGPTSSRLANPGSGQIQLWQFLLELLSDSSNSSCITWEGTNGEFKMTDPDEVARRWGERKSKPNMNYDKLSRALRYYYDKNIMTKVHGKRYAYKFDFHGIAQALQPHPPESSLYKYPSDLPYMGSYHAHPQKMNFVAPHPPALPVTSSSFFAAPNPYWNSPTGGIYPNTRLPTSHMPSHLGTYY
# Method in brief: as §1
# ELF1 = ELF1 (Homo sapiens, UniProt P32519 1-619)
# Sequence of ELF1 (P32519 whole entry): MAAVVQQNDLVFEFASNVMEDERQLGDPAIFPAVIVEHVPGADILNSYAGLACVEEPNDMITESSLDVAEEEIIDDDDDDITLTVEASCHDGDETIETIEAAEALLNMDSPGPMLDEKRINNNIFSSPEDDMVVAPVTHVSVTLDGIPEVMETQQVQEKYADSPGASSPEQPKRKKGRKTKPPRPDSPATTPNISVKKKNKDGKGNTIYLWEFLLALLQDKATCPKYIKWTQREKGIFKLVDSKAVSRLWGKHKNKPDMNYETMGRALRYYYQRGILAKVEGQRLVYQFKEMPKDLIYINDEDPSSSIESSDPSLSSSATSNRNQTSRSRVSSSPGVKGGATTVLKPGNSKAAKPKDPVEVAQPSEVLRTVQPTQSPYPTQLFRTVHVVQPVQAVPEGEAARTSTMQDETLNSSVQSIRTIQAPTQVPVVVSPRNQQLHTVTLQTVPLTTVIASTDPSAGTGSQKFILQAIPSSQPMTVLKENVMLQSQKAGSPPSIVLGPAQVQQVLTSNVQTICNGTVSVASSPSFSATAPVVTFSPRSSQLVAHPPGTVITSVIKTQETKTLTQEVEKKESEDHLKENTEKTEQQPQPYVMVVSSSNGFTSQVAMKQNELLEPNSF
# Method in brief: as §1
# EHF = biological target: T3, EHF (Homo sapiens, UniProt Q9NZC4 1-300)
# T3 sequence: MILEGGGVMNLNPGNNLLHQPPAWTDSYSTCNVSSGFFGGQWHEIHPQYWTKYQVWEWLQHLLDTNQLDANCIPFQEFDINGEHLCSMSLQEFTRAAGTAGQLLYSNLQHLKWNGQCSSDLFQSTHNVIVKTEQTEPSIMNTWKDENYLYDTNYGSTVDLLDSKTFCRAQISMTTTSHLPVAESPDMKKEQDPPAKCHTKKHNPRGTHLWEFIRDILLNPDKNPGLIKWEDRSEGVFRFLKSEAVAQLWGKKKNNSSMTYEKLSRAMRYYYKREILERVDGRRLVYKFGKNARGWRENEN
# Method in brief: as §1
# SPIB = SPIB (Homo sapiens, UniProt Q01892 1-262)
# Sequence of SPIB (Q01892 whole entry): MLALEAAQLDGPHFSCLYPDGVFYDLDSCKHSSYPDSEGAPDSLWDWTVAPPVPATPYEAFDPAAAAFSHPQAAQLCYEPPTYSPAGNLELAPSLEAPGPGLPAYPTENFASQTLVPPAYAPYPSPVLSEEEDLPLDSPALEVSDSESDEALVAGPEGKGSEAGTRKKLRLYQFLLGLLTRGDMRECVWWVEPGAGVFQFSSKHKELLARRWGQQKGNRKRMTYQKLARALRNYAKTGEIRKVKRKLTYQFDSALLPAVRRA
# Method in brief: as §1
# ELK3 = biological target: T4, ELK3 (Homo sapiens, UniProt P41970 1-407)
# T4 sequence: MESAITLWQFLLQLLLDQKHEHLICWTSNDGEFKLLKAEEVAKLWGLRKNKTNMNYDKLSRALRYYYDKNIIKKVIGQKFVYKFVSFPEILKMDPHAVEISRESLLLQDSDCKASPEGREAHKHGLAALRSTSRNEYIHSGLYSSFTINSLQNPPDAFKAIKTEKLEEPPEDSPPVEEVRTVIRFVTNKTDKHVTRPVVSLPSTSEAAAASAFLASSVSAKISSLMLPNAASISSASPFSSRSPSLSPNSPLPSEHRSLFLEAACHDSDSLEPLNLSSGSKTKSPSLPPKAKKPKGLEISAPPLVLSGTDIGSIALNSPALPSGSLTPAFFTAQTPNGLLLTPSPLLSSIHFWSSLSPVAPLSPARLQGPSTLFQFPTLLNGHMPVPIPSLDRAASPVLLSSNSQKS
# Method in brief: as §1
# FEV = biological target: T5, FEV (Homo sapiens, UniProt Q99581 1-238)
# T5 sequence: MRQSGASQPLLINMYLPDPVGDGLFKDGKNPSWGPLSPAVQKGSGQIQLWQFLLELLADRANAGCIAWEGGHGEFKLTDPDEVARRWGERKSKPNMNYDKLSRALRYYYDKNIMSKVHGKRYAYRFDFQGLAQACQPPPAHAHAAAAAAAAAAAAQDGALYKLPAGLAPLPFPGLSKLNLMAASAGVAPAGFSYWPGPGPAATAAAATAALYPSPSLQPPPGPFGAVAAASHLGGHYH
# Method in brief: as §1
# ETV5 = ETV5 (Homo sapiens, UniProt P41161 1-510)
# Sequence of ETV5 (P41161 whole entry): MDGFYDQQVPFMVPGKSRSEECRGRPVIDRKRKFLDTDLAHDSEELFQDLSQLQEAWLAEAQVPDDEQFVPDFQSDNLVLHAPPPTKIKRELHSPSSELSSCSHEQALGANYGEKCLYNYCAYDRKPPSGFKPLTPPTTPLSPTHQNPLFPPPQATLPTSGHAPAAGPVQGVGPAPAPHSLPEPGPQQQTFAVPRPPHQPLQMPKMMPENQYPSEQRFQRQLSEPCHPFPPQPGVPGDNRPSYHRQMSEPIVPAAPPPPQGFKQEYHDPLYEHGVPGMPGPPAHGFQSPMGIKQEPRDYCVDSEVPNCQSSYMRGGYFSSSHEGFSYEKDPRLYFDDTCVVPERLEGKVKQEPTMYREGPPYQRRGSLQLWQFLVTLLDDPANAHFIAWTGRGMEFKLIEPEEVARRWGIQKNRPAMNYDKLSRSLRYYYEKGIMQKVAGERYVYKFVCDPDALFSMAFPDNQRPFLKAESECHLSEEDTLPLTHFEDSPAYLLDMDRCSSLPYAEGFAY
# Method in brief: as §1
# ELF4 = ELF4 (Homo sapiens, UniProt Q99607 1-663)
# Sequence of ELF4 (Q99607 whole entry): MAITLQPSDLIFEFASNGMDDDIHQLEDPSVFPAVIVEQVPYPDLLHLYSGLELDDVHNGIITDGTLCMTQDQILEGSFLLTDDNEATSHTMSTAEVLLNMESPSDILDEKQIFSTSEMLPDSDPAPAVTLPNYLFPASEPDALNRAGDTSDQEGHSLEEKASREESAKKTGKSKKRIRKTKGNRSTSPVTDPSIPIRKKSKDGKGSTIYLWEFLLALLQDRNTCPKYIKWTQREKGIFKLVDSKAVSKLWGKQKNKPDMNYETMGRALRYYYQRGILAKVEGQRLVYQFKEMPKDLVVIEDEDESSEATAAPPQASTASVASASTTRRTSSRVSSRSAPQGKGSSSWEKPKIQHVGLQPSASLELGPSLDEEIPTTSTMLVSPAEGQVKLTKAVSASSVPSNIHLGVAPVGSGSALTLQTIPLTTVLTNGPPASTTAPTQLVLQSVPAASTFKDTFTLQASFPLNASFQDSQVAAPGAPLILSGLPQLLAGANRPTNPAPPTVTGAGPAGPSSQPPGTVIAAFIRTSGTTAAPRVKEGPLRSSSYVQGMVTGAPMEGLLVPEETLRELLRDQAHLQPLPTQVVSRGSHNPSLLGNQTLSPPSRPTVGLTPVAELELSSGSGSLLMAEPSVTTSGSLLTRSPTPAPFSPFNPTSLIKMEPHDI
# Method in brief: as §1
# ELK4 = biological target: T6, ELK4 (Homo sapiens, UniProt P28324-2 1-405)
# T6 sequence: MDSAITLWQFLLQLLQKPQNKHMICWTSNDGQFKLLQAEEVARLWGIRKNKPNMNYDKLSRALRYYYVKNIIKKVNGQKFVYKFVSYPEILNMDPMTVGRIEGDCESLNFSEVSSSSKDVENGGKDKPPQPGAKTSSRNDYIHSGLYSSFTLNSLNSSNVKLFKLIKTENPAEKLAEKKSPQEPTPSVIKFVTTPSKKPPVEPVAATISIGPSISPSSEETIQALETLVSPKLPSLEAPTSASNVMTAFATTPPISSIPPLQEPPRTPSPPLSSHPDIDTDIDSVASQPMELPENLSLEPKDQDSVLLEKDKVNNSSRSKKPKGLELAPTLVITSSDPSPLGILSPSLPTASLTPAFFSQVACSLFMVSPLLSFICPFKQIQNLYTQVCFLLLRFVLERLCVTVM
# Method in brief: as §1
# ETV1 = ETV1 (Homo sapiens, UniProt P50549 1-477)
# Sequence of ETV1 (P50549 whole entry): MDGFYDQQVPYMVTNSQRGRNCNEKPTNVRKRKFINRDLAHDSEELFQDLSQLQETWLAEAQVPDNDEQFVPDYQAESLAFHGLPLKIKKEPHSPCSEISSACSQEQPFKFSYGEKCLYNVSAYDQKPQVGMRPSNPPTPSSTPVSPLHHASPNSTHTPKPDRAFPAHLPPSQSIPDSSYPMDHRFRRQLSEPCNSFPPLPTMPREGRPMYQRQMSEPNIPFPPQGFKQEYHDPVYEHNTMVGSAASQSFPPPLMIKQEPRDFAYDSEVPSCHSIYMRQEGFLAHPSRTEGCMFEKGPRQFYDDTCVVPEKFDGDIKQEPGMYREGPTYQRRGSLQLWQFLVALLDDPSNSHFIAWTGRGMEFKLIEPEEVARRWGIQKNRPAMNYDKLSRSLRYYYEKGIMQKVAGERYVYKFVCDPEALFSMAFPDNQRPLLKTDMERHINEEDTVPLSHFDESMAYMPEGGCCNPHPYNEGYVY
# Method in brief: as §1
# ERF = biological target: T7, ERF (Homo sapiens, UniProt P50548 1-548)
# T7 sequence: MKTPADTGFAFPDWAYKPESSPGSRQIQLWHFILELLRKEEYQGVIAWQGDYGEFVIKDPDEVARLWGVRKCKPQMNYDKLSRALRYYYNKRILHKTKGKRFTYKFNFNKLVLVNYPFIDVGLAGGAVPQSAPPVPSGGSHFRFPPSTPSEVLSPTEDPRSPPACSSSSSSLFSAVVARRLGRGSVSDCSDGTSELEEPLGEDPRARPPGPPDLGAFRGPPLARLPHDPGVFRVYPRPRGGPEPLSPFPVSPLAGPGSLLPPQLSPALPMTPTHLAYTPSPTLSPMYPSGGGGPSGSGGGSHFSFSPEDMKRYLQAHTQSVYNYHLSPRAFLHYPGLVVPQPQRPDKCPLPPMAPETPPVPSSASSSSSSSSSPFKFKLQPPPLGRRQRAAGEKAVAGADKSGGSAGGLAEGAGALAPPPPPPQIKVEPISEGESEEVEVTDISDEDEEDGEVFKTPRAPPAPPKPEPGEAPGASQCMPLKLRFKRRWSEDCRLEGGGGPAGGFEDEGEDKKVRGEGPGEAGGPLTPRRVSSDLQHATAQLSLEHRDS
# Method in brief: as §1
# ETV3L = biological target: T8, ETV3L (Homo sapiens, UniProt Q6ZN32 1-361)
# T8 sequence: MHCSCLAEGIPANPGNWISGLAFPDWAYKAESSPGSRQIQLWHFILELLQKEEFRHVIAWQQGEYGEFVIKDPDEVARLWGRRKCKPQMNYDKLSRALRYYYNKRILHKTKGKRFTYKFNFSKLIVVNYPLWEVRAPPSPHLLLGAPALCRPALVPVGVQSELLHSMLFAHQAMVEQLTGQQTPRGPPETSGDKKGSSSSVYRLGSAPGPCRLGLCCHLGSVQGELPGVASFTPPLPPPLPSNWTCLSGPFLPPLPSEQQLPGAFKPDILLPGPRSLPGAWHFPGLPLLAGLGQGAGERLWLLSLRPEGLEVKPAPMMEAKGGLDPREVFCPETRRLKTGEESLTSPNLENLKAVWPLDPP
# Method in brief: as §1
# ETS2 = biological target: T9, ETS2 (Homo sapiens, UniProt P15036 1-469)
# T9 sequence: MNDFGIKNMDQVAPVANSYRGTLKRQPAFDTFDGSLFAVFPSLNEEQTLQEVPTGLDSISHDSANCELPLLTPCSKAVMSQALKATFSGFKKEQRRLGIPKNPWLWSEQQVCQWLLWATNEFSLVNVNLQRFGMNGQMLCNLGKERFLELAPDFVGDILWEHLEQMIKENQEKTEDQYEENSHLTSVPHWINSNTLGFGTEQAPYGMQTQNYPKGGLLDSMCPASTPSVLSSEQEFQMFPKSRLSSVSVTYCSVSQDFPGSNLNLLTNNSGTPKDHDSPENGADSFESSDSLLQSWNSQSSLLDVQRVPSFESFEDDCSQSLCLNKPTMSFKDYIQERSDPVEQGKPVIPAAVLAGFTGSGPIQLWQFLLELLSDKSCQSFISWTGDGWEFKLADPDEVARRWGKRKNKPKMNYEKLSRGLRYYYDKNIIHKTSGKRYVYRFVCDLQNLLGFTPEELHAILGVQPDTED
# Method in brief: as §1
# SPDEF = biological target: T10, SPDEF (Homo sapiens, UniProt O95238 1-335)
# T10 sequence: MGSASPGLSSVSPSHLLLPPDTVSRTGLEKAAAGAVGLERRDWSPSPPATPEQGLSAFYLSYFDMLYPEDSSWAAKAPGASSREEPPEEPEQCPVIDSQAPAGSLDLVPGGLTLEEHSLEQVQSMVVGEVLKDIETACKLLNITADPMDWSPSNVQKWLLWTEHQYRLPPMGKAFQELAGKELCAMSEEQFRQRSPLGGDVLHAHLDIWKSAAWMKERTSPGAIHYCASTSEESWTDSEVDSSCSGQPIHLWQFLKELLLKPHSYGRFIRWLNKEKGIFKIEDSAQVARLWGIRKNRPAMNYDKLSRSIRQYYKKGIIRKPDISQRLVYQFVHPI
# Method in brief: as §1
# ETV7 = biological target: T11, ETV7 (Homo sapiens, UniProt Q9Y603 1-341)
# T11 sequence: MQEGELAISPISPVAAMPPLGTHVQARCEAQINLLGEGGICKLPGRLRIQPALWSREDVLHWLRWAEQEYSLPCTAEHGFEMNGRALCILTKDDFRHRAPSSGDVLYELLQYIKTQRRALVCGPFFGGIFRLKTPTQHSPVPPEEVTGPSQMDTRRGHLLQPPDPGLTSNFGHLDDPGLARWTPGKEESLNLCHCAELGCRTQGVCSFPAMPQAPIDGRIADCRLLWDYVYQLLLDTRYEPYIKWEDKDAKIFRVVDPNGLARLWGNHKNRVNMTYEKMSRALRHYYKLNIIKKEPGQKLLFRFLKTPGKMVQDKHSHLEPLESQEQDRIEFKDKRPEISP
# Method in brief: as §1
# ETV3 = biological target: T12, ETV3 (Homo sapiens, UniProt P41162-2 1-143)
# T12 sequence: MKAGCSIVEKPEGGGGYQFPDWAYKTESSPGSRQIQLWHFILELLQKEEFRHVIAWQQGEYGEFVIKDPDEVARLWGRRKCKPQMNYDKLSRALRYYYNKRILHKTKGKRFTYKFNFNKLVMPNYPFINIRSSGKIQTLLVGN
# Method in brief: as §1
# ETV6 = ETV6 (Homo sapiens, UniProt P41212 1-452)
# Sequence of ETV6 (P41212 whole entry): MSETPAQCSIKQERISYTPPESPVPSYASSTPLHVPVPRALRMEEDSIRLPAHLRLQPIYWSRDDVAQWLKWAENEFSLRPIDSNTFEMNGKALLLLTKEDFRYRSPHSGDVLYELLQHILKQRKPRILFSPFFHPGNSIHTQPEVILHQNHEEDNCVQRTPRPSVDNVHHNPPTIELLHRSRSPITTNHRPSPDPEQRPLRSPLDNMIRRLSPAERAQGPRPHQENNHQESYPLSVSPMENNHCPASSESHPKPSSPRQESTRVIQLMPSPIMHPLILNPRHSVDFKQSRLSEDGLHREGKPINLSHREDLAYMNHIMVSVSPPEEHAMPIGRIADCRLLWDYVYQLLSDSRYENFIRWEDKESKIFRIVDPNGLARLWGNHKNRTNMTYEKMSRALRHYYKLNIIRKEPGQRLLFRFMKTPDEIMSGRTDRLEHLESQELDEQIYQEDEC
# Method in brief: as §1
sequence,measurement,setting,value
TGTTGT,binding signal,ELK1,"1.15 fold enrichment (6-mer frequency, TF over GST control)"
same,binding signal,ERG,"1.08 fold enrichment (6-mer frequency, TF over GST control)"
same,binding signal,ELF1,"1.13 fold enrichment (6-mer frequency, TF over GST control)"
same,binding signal,EHF,"1.09 fold enrichment (6-mer frequency, TF over GST control)"
same,binding signal,SPIB,"1.12 fold enrichment (6-mer frequency, TF over GST control)"
same,binding signal,ELK3,"1.05 fold enrichment (6-mer frequency, TF over GST control)"
same,binding signal,FEV,"1.11 fold enrichment (6-mer frequency, TF over GST control)"
same,binding signal,ETV5,"1.08 fold enrichment (6-mer frequency, TF over GST control)"
same,binding signal,ELF4,"1.11 fold enrichment (6-mer frequency, TF over GST control)"
same,binding signal,ELK4,"1.24 fold enrichment (6-mer frequency, TF over GST control)"
same,binding signal,ETV1,"1.2 fold enrichment (6-mer frequency, TF over GST control)"
same,binding signal,ERF,"1.02 fold enrichment (6-mer frequency, TF over GST control)"
same,binding signal,ETV3L,"1.15 fold enrichment (6-mer frequency, TF over GST control)"
same,binding signal,ETS2,"1.05 fold enrichment (6-mer frequency, TF over GST control)"
same,binding signal,SPDEF,"1.21 fold enrichment (6-mer frequency, TF over GST control)"
same,binding signal,ETV7,"1.14 fold enrichment (6-mer frequency, TF over GST control)"
same,binding signal,ETV3,"1.14 fold enrichment (6-mer frequency, TF over GST control)"
same,binding signal,ETV6,"1.11 fold enrichment (6-mer frequency, TF over GST control)"
